# Source: PubChem BioAssay (Broad Institute)
# Rows were chosen to be rich in hits. Some 3.1% of all compounds tested hit in one or more screens of this group.
# EWS-Fli inh – inhibitors of EWS/Fli oncoprotein transcriptional activity; inhibition, % at 12.6 µM; actives 0.67% (n = 350,000); A673 NR0B1-luciferase reporter, viability-normalised;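 active means mean inhibition of at least 50% after viability correction, with every replicate also passing that limit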;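 further: firefly luciferase signal divided by Alamar Blue viability fluorescence both relative to DMSO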
# HIV Env fusion – blocks HIV Env-driven cell-cell fusion | HeLa-JRFL Env/CEM21 cell fusion, luciferase | AID 651610 | actives 1.1% (n = 360,000) | inhibition, % at 12.3 µM;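 active means mean replicate inhibition score of at least 50 and every replicate individually at or above 50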;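 further: 0% = plate neutral controls and 100% = maraviroc near 300 nM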
# GSIS activator – GLuc luminescence reporter in INS-1E cells, primary screen for activators of glucose-dependent secretion of insulin | activation, % at 16.6 µM | actives 0.61% (n = 370,000) | INS-1E GLuc reporter insulin secretion, 2-3 h;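 active means lowest replicate activation of at least 40%, so every replicate reaches that level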;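 further: 0% = median of neutral control wells and 100% = median of IBMX positive control wells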
# C2C12 statin – suppressors of simvastatin-induced myotoxicity in C2C12 myotubes | ATP luminescence, 48 h; scaled: DMSO 0, geranylgeraniol control 100 | rescue of ATP level, % at 7.49 µM | actives 0.78% (n = 330,000);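 active means mean ATP rescue above about 67%, or every replicate alone reaching that limit, limit read from the data, passing the limit was not always enough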;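 further: myotubes were challenged with 10 µM simvastatin during compound exposure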
# miR-122 sensor – inhibitors of miR-122 in Huh7 cells; AID 602342; activation (reporter increase), % at 12.5 µM; actives 0.3% (n = 340,000); Huh7 miR-122 Renilla luciferase sensor, 48 h; neutral wells = 0, positive control = 100;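 active means mean replicate activation score at least 90 and every replicate individually at or above 90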;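 further: higher luciferase means less miR-122 activity so hits act as miR-122 inhibitors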
# PAX8 inh HTS – lowers PAX8-driven luciferase in RMG-I cells; RMG-I TPO-luciferase reporter, SteadyGlo, 24 h; inhibition, % at 12.6 µM; actives 1.2% (n = 360,000); AID 652154;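 active means mean replicate inhibition at least 60% with every replicate also reaching 60%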;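 further: luciferase light reporting Pax8 driven TPO promoter activity; plate controls were median of neutral control wells for no effect and mitoxantrone controls for full effect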
# Numbers without * were called inactive; ? = inconclusive; nt = no result shown; [ ] = remark or other dose.
SMILES,EWS-Fli inh,HIV Env fusion,GSIS activator,C2C12 statin,miR-122 sensor,PAX8 inh HTS
CC1CCN(c2nc3ccccc3nc2C(C#N)C(=O)OC2CCCCC2)CC1 (stereo not drawn),nt,nt,nt,0,-10,nt
O=S(=O)(c1ccccc1F)N1CC[C@@H]2[C@H]1c1cc(-c3ccccc3)ccc1N[C@@H]2CO,-1,nt,1,5,3[16.7 µM],-7
CN1C(=O)c2cc(NS(=O)(=O)c3cccc(F)c3)ccc2OC[C@@H]2O[C@@H](CC(=O)O)CC[C@@H]21,2,nt,-4,12,37[16.7 µM],-44
Cc1nnn(-c2nonc2N)c1C(=O)N/N=C/c1ccccc1O,nt,-28,1,nt,nt,7
[O-]/C(=C(\C(=S)NCCN1CCOCC1)[n+]1ccccc1)c1ccc(Cl)s1,-6,0,3,-7,1,3
O=C(N[C@@H]1CC[C@H](CC(=O)N2CCCCC2)O[C@H]1CO)c1ccc2c(c1)OCO2,-4,16[16.7 µM],-7,-1,nt,16
CC1Cc2ccccc2N1C(=O)CSc1nnc2n1C(C)(C)Cc1ccccc1-2 (stereo not drawn),nt,-42,nt,7,-6,31
COc1ccc(C(O)(C2CCCCC2)C(CN2CCOCC2)c2ccccc2)cc1 (stereo not drawn),12,74*,-40,26,nt,8
Cc1ccc(S(=O)(=O)N(C)C[C@@H]2Oc3ncc(/C=C/c4ccccc4)cc3C(=O)N([C@H](C)CO)C[C@@H]2C)cc1,-12,75*[16.7 µM],-13,36,3[16.7 µM],nt
COc1ccc([C@H]2CC(=O)C=C(c3ccc(F)cc3OCc3ccccc3)C2)cc1OC,23,72*,nt,-26,-18,52
O=c1[nH]cnc2ncc(-c3ccc(O)cc3)nc12,5,-2,19,-1,-15,69*
COCCN(C[C@H]1[C@H](c2ccccc2)[C@H](CO)N1C(C)=O)C(=O)c1ccncc1,-1,nt,0,8,6[16.7 µM],3
Nc1c2c(nc3ccccc13)CCCC2=O,3,-21,nt,nt,nt,12
Cc1cc(N2CCN(Cc3cn(C)nc3-c3cccc(Cl)c3)CC2)cc(C)n1,58*,-25,1,nt,nt,13
COc1cccc(OCCCCCCN2CCOCC2)c1,nt,nt,nt,112*,10,nt
Cc1ccc(C)c(NC(=O)C2CC=CCC2C(=O)O)c1 (stereo not drawn),nt,nt,nt,-4,-3,nt
Cc1cccc(S(=O)(=O)N[C@H]2CC[C@H](CCNS(=O)(=O)c3ccccc3F)O[C@@H]2CO)c1,8,?,-13,24,nt,14
CC1(C)Cc2c(c(-c3ccco3)nc3n[nH]c(N)c23)CO1,nt,nt,56*,nt,-2,nt
Cc1ccc(S(=O)(=O)Nc2ccc3c(c2)C(=O)N([C@H](C)CO)C[C@@H](C)[C@H](CN(C)Cc2ccc(Cl)c(Cl)c2)O3)cc1,5,nt,-10,75*,-3[16.7 µM],nt
COc1ccc2c(c1)CCc1c(C(=O)NCc3ccc(Cl)cc3)noc1-2,nt,-34,22,-2,-9,-3
CC1(C)C2CC=C(/C=N/NC(=S)NCCc3ccccc3)C1C2 (stereo not drawn),4,67*,nt,nt,nt,13
Cc1ccc(S(=O)(=O)Nc2cccc3c2O[C@H](CN(C)C(=O)Nc2ccc(F)cc2)[C@H](C)CN([C@H](C)CO)C3=O)cc1,0,-10[16.7 µM],-18,15,6[16.7 µM],11
Cc1noc2ncnc(Sc3ccc(Cl)cc3)c12,nt,nt,nt,134*,4,nt
CCSCCc1nnc(NC(=O)Nc2cccc(C(F)(F)F)c2)s1,24,70*,-1,nt,nt,106*
CC/C(=C\C1CCCCC1)C(NP(=O)(c1ccccc1)c1ccccc1)c1ccccc1 (stereo not drawn),28,107*,72,13,-2,-1
Cc1ccc(C)c(N=Nc2ccc(O)c3ncccc23)c1,nt,-40,5,nt,nt,-7
O=[N+]([O-])c1ccccc1S(=O)(=O)Oc1ccccc1/C=N/n1cnnc1,3,nt,13,nt,nt,98*
O=C(COc1cccc2cccnc12)Nc1nccs1,nt,-32,nt,-2,8,-77
C[C@@H]1CCCCO[C@H](CN(C)C(=O)CCC(F)(F)F)[C@H](C)CN([C@@H](C)CO)C(=O)c2cc(NC(=O)Cc3ccccc3)ccc2O1,-3,-15[16.7 µM],-22,nt,-8[16.7 µM],-11
